# Laboratory results published in the supplement of paper PMC6555819.
# Columns and labels:
# Test in all cases: PBM binding z-score (relative to random genomic background probes); higher = stronger binding; sequences stand for … in GC…GCGATTGACAGCGTAGAATGAAGG
# [1] = test system: FXR:RXRa (NR concentration 270 nM, RXRa partner concentration 90 nM)
# Procedure, shortened: (§1)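 Custom Agilent 4×180K protein-binding microarrays carried double-stranded probes. Their 34-nt variable regions held direct-repeat seeds, single-nucleotide variants, half-site ablations and random human genomic background sequences. Arrays were incubated 1 h with ligand-free nuclear receptor dimers in PBS pH 7.4, 2% milk, 0.02% Triton X-100, 1 mM DTT, 0.2 mg/mL BSA and 0.4 mg/ml salmon testes DNA. Antibodies against each partner (one per run) detected binding, and scanned fluorescence was regression-normalized. Binding z-scores use random background probes as reference.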
# [2] = test system: LXRa:RXRa (NR concentration 270 nM, RXRa partner concentration 90 nM)
# Procedure, shortened: as §1
# [3] = test system: LXRa homodimer (NR concentration 270 nM)
# Procedure, shortened: as §1
# [4] = test system: LXRb:RXRa (NR concentration 270 nM, RXRa partner concentration 90 nM)
# Procedure, shortened: as §1
# [5] = test system: LXRb homodimer (NR concentration 270 nM)
# Procedure, shortened: as §1
# [6] = test system: PPARa:RXRa (NR concentration 270 nM, RXRa partner concentration 90 nM)
# Procedure, shortened: as §1
# [7] = test system: PPARg:RXRa (NR concentration 180 nM, RXRa partner concentration 90 nM)
# Procedure, shortened: as §1
# [8] = test system: PPARg:RXRa 270nM:90nM, anti-RXR (NR concentration 270 nM, RXRa partner concentration 90 nM)
# Procedure, shortened: as §1
# [9] = test system: PPARg:RXRa 30nM:10nM, anti-RXR (NR concentration 30 nM, RXRa partner concentration 10 nM)
# Procedure, shortened: as §1
# [10] = test system: PPARg:RXRa 90nM:30nM, anti-RXR (NR concentration 90 nM, RXRa partner concentration 30 nM)
# Procedure, shortened: as §1
# [11] = test system: PPARg:RXRa DBDmut IVT, anti-RXR (DBD mutation: RXRa K156A/R161A, NR concentration 270 nM, RXRa partner concentration 90 nM)
# Procedure, shortened: as §1
# [12] = test system: PPARg:RXRa IVT, anti-PPARg (NR concentration 270 nM, RXRa partner concentration 90 nM)
# Procedure, shortened: as §1
# [13] = test system: PPARg DBDmut:RXRa IVT, anti-PPARg (DBD mutation: PPARg1 K132A/R137A, NR concentration 270 nM, RXRa partner concentration 90 nM)
# Procedure, shortened: as §1
# [14] = test system: PPARg DBDmut IVT, anti-PPARg (DBD mutation: PPARg1 K132A/R137A, NR concentration 270 nM)
# Procedure, shortened: as §1
# [15] = test system: PPARg homodimer (NR concentration 180 nM)
# Procedure, shortened: as §1
# [16] = test system: PXR:RXRa (NR concentration 270 nM, RXRa partner concentration 90 nM)
# Procedure, shortened: as §1
# [17] = test system: PXR homodimer (NR concentration 270 nM)
# Procedure, shortened: as §1
# [18] = test system: RARa:RXR (NR concentration 270 nM, RXRa partner concentration 90 nM)
# Procedure, shortened: as §1
# [19] = test system: RARa homodimer (NR concentration 270 nM)
# Procedure, shortened: as §1
# [20] = test system: RARb:RXRa (NR concentration 270 nM, RXRa partner concentration 90 nM)
# Procedure, shortened: as §1
Sequence,PBM binding z-score [1],PBM binding z-score [2],PBM binding z-score [3],PBM binding z-score [4],PBM binding z-score [5],PBM binding z-score [6],PBM binding z-score [7],PBM binding z-score [8],PBM binding z-score [9],PBM binding z-score [10],PBM binding z-score [11],PBM binding z-score [12],PBM binding z-score [13],PBM binding z-score [14],PBM binding z-score [15],PBM binding z-score [16],PBM binding z-score [17],PBM binding z-score [18],PBM binding z-score [19],PBM binding z-score [20]
GCGACTGGGGCATCAGCAGGATACCATAACTTAA,-0.587,-0.962,-0.678,-0.508,-0.969,0.0763,0.883,0.422,-0.491,-0.212,3.9,2.61,-1.01,-0.959,-0.175,-0.691,-0.304,-0.475,-0.756,0.233
AGAATGAGGTTAAGATCAGGAAAACAGAATACAT,2.16,1.98,-0.0642,1.77,-0.122,3.76,2.48,2.46,1.03,1.72,2.5,2.67,1.33,0.813,0.0242,1.08,0.189,1.93,0.732,1.9
TAGCCTAGGTCATTCAGGGGCCAGTGTAGAAAGC,4.78,3.98,0.7,3.06,1.08,3.66,1.53,2.43,0.00175,1.14,1.87,2.74,0.0729,-0.141,1.39,2.27,-0.259,3.32,-0.591,3.96
AATATAGGGTCACTAGGCCAGAGTAGGTACGAAT,6.26,5.13,0.894,4.07,0.704,5.67,8.45,6.68,3.94,5.68,5.21,6.14,2.32,1.64,2.41,3.05,0.508,4.66,0.81,4.11
TAGCCTAGGGCAGATCGGGCCAGTATACGCTATA,-0.551,-0.549,-0.559,-0.757,-1.16,-0.359,0.168,-0.585,-0.695,-0.348,-0.53,-0.145,-0.91,-1.38,-0.781,-0.394,-0.7,0.406,-1.26,0.79
TCTTGTAGATCAAAGGTTACGAAAGCCGAAGCCT,2.01,2.2,0.222,2.27,-0.174,4.71,8.72,8.23,7.86,8.98,2.12,3.96,0.521,0.147,1.11,2.41,-0.449,3.28,-0.123,2.14
GCTGCTAAGTCAGGTTGGTCAGCTAACGGGTACG,-0.434,-0.657,-0.43,-0.836,-0.829,-0.794,-0.46,-0.678,-0.924,-0.942,-0.0465,-0.681,-1.49,-1.03,-0.201,-0.468,-0.643,-0.502,-0.643,-0.0361
GCATATGGGTAATACAAGGTGAAAGTCCGATTGT,0.428,1.27,0.16,0.226,-0.552,1.46,0.928,1.03,0.412,0.777,3.34,2.47,0.702,0.516,0.3,0.344,0.0703,1.08,0.617,0.416
TCTTGTAGATCAATATAGGTTAAGAAAGTGCGCT,0.801,2.72,0.469,1.28,0.58,1.97,0.81,2.09,3.36,2.56,2.95,2.98,1.55,1.13,0.797,1.67,0.304,1.4,1.22,0.676
CCTCGCAGGCCAGGGTCACTCAAGCATTTCGCTT,2.11,1.69,-0.251,2.06,-0.654,3.01,0.19,1.04,-0.771,0.0823,-0.539,0.241,-0.923,-1.57,1.02,2.49,-0.431,3.1,-0.222,2.54
GCTTACGGGTCAATGGTTATAGCATGAATAGAAT,4.8,2.75,-0.289,2.89,0.196,4.78,4.3,4.54,1.86,3.57,3.66,3.16,0.504,0.889,1.06,2.21,0.167,3.03,0.149,3.43
CCTCGGAGGACAGAAGGTCATAGCTGTCCGCTTT,2.89,3.44,1.4,2.23,-0.526,3.17,0.58,1.68,-0.379,0.915,0.177,0.772,-1.55,-1.54,2.13,3.22,0.225,3.55,0.138,3.5
CCTAGCATGCCAGGGTCACTCAAGCATTTCGCTT,2.11,1.85,-0.459,2.23,-0.94,3.15,0.542,1.23,-0.373,0.276,-0.246,0.391,-0.691,-1.32,0.817,2.61,-0.116,3.17,-0.337,2.35
TAGCCTAGGTCAGATCGGGACAGTATACGCTATA,3.31,1.3,-0.0323,1.07,-0.146,1.82,0.86,0.922,0.0788,0.727,0.601,1.73,-0.45,-0.46,0.479,1.74,-0.545,1.11,-0.615,3.11
TATACAGGGTCGAAGGCCAGAGTACGAATGTCGA,1.27,1.32,-0.263,1.01,0.799,2.44,2.45,3.28,1.28,2.65,-0.348,1.5,1.05,0.465,0.74,1.01,-0.0237,1.61,-0.116,1.75
GGAACGAGGGCATTCGAGTAGATAGCATGGCGAT,0.816,0.394,-0.428,0.0953,-0.937,1.33,1.11,0.886,-0.0142,0.304,2.87,2.05,-0.011,-0.669,-0.256,0.557,-0.0789,0.335,-0.251,1.56
ACGAGCAGGCCAAGTTTGGGTCACTCAAACAAAG,0.0598,-0.0138,-0.363,0.536,-0.887,1.33,-0.00564,0.0624,-0.543,-0.429,-0.114,0.246,-0.842,-0.922,0.235,0.69,-0.152,1.46,-0.613,1.54
TCATATAGGTAAAAGGTGAAAGTTGGTGTGGTAA,2.15,2.33,0.407,2.44,0.326,5.33,9.26,8.44,8.7,8.75,5.28,5.23,1.91,1.67,2.39,2.16,0.944,3.3,2.02,2.09
AGTCAAAGTTCATCGAGGTAACGTAAGATATGCT,6.65,6,4.5,3.72,1.07,5.27,6.71,6.39,3.74,5.59,0.275,3.44,1.15,1.15,2.53,5.38,9.82,3.97,0.864,5.07
CCTGCTAGGTCATGGTCGGCTAATCTACAGTATG,3.56,2.8,-0.0293,1.91,-0.492,3.56,2.32,2.78,0.716,1.99,4.22,3.41,0.753,-0.172,1.51,1.41,-0.226,2.46,-0.276,3.93
CTTACTGGGCCAAAAAGGTCATTGATGCCGATAA,4.42,4.75,3.31,4.26,0.76,5.17,5.05,5.24,2.89,4.69,6.06,5.95,2.51,1.61,4.12,5.01,4.11,5.16,1.79,4.03
TCTTGTAGATCAACCGGAGGTTAAGAAAGATCGA,0.397,1.58,1.09,1.17,-0.00394,1.26,-0.257,1.55,2.69,2.15,1.73,0.867,0.463,0.343,-0.156,0.984,0.000543,1.25,-0.186,0.743
CGAACTAGGTCATTGCCAGGACAGTGAATAGTAA,3.98,2.75,0.491,1.6,-0.019,4.39,6.96,6.06,3.25,5.51,8.25,7.95,1.34,0.503,1.04,1.4,0.261,1.87,0.423,3.44
TCTTGTAGATCAATAGAGGTTTAGAAAGTGCGCT,0.391,0.283,-0.272,0.00462,-0.299,0.237,-0.452,1.23,2.5,1.69,1.65,0.249,0.996,0.224,-0.539,0.49,-0.0138,0.588,0.0314,-0.311
GCATACAGGTAATACAAGGTGAAAGTCCGATTGT,0.599,2.17,0.595,0.711,-0.363,1.3,0.859,0.843,0.676,0.712,0.771,1.43,0.568,-0.128,0.379,0.708,0.62,1.48,0.481,0.594
CCTATTAGTTGACCATAAGCGCAACCGAAGCTCG,0.497,0.827,0.899,1.04,1.41,0.528,0.326,0.456,0.0964,0.123,0.822,0.118,1.15,0.388,2.28,0.436,1.11,0.706,2.45,0.701
TCAGACAGGTGAAGGTTACTCAGGTACGCAGTCG,1.24,3.55,0.607,2.38,0.0683,1.81,1.06,2.39,3.71,2.81,2.66,1.5,0.0117,0.759,1.02,1.38,0.43,1.55,0.589,1.83
TCACATAGGTAATACAGGTGAAAGTCGGCATCTA,0.672,0.976,0.424,0.83,0.142,1.66,1.04,2.47,3.63,3.03,2.54,1.8,1.44,0.888,0.824,0.746,0.212,1.26,0.821,0.68
